Records with an inconclusive call do not appear. Active and inactive are the calls of the source. Unless noted, calls come from the whole dose curve; as a rule, active = well fitted curve in the direction sought with a large enough effect in the repeat runs; inconclusive = weak or mixed curves; inactive = no such curve, though single readings can be large; an effect the other way counts as inactive or inconclusive.
Key:
[1] = qHTS RealTime-Glo MT Cell Viability Assay in HepG2 cells - 32 hour (AID 1224877); note: nearly all actives have a fitted effect of over 55% in size
In short: (§1)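 Compound treatment began 5 h after plating HepG2 cells (600/well) with NanoLuc luciferase and prosubstrate. Plates stayed at 37 C for 40 h; luminescence was captured at six time points, 0 h through 40 h.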

[2] = A CellTox Green Cytotoxicity Assay to monitor cytotoxicity in HepG2 cells - 24 hour (AID 1224878); note: nearly all actives have a fitted effect of over 45% in size
In short: (§2)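 HepG2 cells were seeded together with the CellTox Green dye at 600 cells/well, left 5 h at 37 C/5% CO2, then given compounds in DMSO. Fluorescence from dye bound to dead-cell DNA was read repeatedly over 40 h of treatment at 37 C.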

[3] = A CellTox Green Cytotoxicity Assay to monitor cytotoxicity in HepG2 cells - 40 hour (AID 1224879); note: nearly all actives have a fitted effect of over 40% in size
In short: as §2

[4] = qHTS RealTime-Glo MT Cell Viability Assay in HEK293 cells - 0 hour (AID 1224880); note: top concentration of the series differs between compounds; nearly all actives have a fitted effect of over 45% in size
In short: (§3)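 HEK293 cells mixed with RealTime-Glo reagents (NanoLuc plus cell-permeant prosubstrate) at 600 cells/well, preincubated 5 h at 37 C/5% CO2, then given 23 nL compound in DMSO. Nonlytic luminescence from viable cells was read at 0, 8, 16, 24, 32 and 40 h.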

[5] = A CellTox Green Cytotoxicity Assay to monitor cytotoxicity in HEK293 cells - 32 hour (AID 1224881); note: nearly all actives have a fitted effect of over 40% in size; note: potency is the fitted concentration of half-maximal effect
In short: (§4)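 HEK293 cells premixed with CellTox Green dye were seeded at 600 cells/well and left 5 h at 37 C/5% CO2 before pin transfer of 23 nL compound in DMSO. Fluorescence from dye bound to dead-cell DNA was read during 40 h treatment.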

[6] = A CellTox Green Cytotoxicity Assay to monitor cytotoxicity in HepG2 cells - 0 hour (AID 1224882); note: nearly all actives have a fitted effect of over 35% in size
In short: as §2

[7] = A CellTox Green Cytotoxicity Assay to monitor cytotoxicity in HepG2 cells - 32 hour (AID 1224883); note: nearly all actives have a fitted effect of over 50% in size
In short: as §2

[8] = A CellTox Green Cytotoxicity Assay to monitor cytotoxicity in HEK293 cells - 8 hour (AID 1224884); note: nearly all actives have a fitted effect of over 35% in size
In short: as §4

[9] = qHTS RealTime-Glo MT Cell Viability Assay in HepG2 cells - 16 hour (AID 1224885); note: nearly all actives have a fitted effect of over 50% in size
In short: as §1

[10] = qHTS RealTime-Glo MT Cell Viability Assay in HEK293 cells - 24 hour (AID 1224886); note: top concentration of the series differs between compounds; nearly all actives have a fitted effect of over 50% in size
In short: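 Quantitative high-throughput screen of the Tox21 10K library in HEK293: cells and RealTime-Glo reagents plated together, compound added at 5 h, luminescence monitored through 40 h at 37 C.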

[11] = qHTS RealTime-Glo MT Cell Viability Assay in HEK293 cells - 8 hour (AID 1224887); note: top concentration of the series differs between compounds; nearly all actives have a fitted effect of over 50% in size
In short: as §3

[12] = qHTS RealTime-Glo MT Cell Viability Assay in HepG2 cells - 0 hour (AID 1224889); note: nearly all actives have a fitted effect of over 50% in size
In short: as §1

[13] = A CellTox Green Cytotoxicity Assay to monitor cytotoxicity in HepG2 cells - 8 hour (AID 1224890); note: nearly all actives have a fitted effect of over 45% in size
In short: as §2

[14] = qHTS assay to identify small molecule antagonists of the estrogen receptor alpha (ER-alpha) signaling pathway using the BG1 cell line in the presence of 0.1 nM 17-beta-estradiol - cell viability counter screen (AID 1259241); note: nearly all actives have a fitted effect of over 40% in size
In short: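 Measures cytotoxicity alongside the ER-alpha antagonist readout: VM7Luc4E2 cells, charcoal-stripped serum, 0.1 nM 17beta-estradiol final, 22 hr compound incubation at 37C, CellTiter-Fluor fluorescence.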

[15] = qHTS assay to identify small molecule antagonists of the androgen receptor (AR) signaling pathway using the MDA cell line in the presence of 0.5 nM R1881 - cell viability counter screen (AID 1259242); note: nearly all actives have a fitted effect of over 45% in size
In short: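 MDA-kb2 cells (human breast carcinoma, stably carrying MMTV-luciferase reporter) were exposed to compounds with 0.5 nM R1881 (final) for 16 hr at 37C, 0% CO2; viability then read as live-cell protease fluorescence (CellTiter-Fluor, 30 min) in the same wells.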

[16] = biological target: Estrogen receptor (Homo sapiens) (UniProt P03372); experiment: qHTS assay to identify small molecule antagonists of the estrogen receptor alpha (ER-alpha) signaling pathway using the BG1 cell line in the presence of 0.1 nM 17-beta-estradiol (AID 1259244); note: nearly all actives have a fitted effect of over 50% in size
In short: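 VM7Luc4E2 cells (endogenous full-length ER-alpha, stable 4xERE-luciferase) were grown 5 days in phenol red-free medium with charcoal-stripped FBS, then exposed 22 h at 37C to compounds plus 0.1 nM (final) 17beta-estradiol; ONE-Glo luminescence read-out.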

[17] = qHTS assay to identify small molecule HDAC inhibitors (AID 1259364)
In short: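 Wild-type HCT-116 cells were plated overnight, exposed to compounds for 2 h at 37 °C, then given HDAC-Glo class I/II luminogenic reagent for 30 min at room temperature before luminescence was read.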

[18] = A CellTox Green Cytotoxicity Assay to monitor cytotoxicity in HEK293 cells - 16 hour (AID 1224888); note: nearly all actives have a fitted effect of over 35% in size; note: potency is the fitted concentration of half-maximal effect
In short: as §4

[19] = biological target: Androgen receptor (Homo sapiens) (UniProt P10275); experiment: qHTS assay to identify small molecule antagonists of the androgen receptor (AR) signaling pathway using the MDA cell line in the presence of 0.5 nM R1881 (AID 1259243); note: nearly all actives have a fitted effect of over 50% in size
In short: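 MDA-kb2 human breast carcinoma cells carrying an MMTV-luciferase reporter (AR- and GR-responsive) were plated, rested 5 hr at 37C, dosed with compounds, then stimulated with 0.5 nM R1881 (final) for 16 hr; luminescence was read after ONE-Glo.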

[20] = qHTS assay to identify small molecule phospholipidosis (PLD) inducers (AID 1259344; active = well fitted curve in the direction sought with a large enough effect; an effect the other way counts as inactive or inconclusive)
In short: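 Phospholipidosis is scored by imaging LipidTOX-stained pits in HepG2 cells exposed to compound for 24 h at 37 C; pit counts and integrated intensities per well and per cell serve as outputs.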

Measured: Potency

Sequence of Androgen receptor (Homo sapiens) (P10275 whole entry, looked up): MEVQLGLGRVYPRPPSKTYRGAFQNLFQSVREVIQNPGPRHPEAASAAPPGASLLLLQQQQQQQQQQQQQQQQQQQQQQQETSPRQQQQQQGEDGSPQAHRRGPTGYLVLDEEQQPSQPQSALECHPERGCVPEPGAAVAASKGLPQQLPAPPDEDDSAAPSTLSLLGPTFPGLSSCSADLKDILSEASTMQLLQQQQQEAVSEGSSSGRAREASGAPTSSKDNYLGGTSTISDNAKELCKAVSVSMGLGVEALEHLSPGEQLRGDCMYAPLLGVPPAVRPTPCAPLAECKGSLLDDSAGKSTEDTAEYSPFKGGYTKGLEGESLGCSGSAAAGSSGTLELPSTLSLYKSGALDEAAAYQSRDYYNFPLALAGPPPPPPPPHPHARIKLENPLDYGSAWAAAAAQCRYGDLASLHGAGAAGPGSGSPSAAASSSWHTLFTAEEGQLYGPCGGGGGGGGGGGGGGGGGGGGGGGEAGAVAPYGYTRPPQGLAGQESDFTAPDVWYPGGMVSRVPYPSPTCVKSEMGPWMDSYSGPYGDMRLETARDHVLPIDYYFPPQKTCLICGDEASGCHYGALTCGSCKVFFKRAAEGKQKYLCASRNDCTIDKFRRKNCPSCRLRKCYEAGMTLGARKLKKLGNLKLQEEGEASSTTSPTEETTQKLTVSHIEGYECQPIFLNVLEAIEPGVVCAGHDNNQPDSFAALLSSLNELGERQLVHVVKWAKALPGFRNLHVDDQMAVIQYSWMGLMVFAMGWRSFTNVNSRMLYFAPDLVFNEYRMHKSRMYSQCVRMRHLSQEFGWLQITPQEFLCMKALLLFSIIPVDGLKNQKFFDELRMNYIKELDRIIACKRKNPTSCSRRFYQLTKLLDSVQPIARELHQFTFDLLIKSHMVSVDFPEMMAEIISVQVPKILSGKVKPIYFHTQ
Sequence of Estrogen receptor (Homo sapiens) (P03372 whole entry, looked up): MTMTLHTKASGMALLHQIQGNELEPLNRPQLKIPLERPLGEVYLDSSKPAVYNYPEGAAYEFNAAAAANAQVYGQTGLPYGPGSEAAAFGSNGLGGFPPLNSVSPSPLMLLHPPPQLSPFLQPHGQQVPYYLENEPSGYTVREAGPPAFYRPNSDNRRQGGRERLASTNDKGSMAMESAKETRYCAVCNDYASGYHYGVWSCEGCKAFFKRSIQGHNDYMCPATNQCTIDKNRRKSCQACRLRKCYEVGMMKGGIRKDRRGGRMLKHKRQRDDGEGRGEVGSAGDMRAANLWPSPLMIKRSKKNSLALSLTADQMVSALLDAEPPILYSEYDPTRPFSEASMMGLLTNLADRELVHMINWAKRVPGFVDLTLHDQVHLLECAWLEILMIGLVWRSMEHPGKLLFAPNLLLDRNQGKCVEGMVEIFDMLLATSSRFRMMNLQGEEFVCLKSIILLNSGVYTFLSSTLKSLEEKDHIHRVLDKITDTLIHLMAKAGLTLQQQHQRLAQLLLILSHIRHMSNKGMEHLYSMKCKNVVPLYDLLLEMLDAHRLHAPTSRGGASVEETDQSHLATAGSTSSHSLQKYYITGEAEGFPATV

Cc1ccc(N)cc1S(=O)(=O)O
inactive: [1] | [2] | [3] | [4] | [5] | [6] | [7] | [8] | [9] | [10] | [11] | [12] | [13] | [14] | [15] | [16] | [17]

CC1OCCC1=O (stereo not drawn)
inactive: [1] | [2] | [3] | [4] | [5] | [6] | [7] | [8] | [9] | [10] | [11] | [12] | [13] | [14] | [15] | [16]

CC/C(C)=N\O[Si](C)(O/N=C(\C)CC)O/N=C(\C)CC
inactive: [1] | [2] | [3] | [4] | [5] | [6] | [7] | [8] | [9] | [10] | [11] | [12] | [13] | [14] | [15] | [16] | [17]

CCCCOCCOC(=O)COc1ccc(Cl)cc1Cl
inactive: [1] | [2] | [3] | [4] | [5] | [6] | [8] | [9] | [10] | [11] | [12] | [13] | [14] | [15] | [16] | [17]

CCO[Si](CC)(OCC)OCC
inactive: [1] | [2] | [3] | [4] | [5] | [6] | [7] | [9] | [10] | [11] | [18] | [12] | [13] | [14] | [15] | [19] | [16] | [17]

O=C(Cn1ccnc1[N+](=O)[O-])NCc1ccccc1
inactive: [1] | [2] | [3] | [4] | [5] | [6] | [8] | [9] | [10] | [11] | [12] | [13] | [14] | [15] | [16] | [20] | [17]

CCC(C)C(=O)OCCc1ccccc1 (stereo not drawn)
inactive: [1] | [2] | [3] | [4] | [6] | [7] | [8] | [9] | [10] | [11] | [18] | [12] | [13] | [14] | [15] | [16] | [17]

CC(S)C(C)S (stereo not drawn)
inactive: [1] | [2] | [4] | [5] | [6] | [7] | [8] | [9] | [10] | [11] | [18] | [12] | [13] | [14] | [15] | [19] | [16] | [17]

C[Si]1(C)O[Si](C)(C)O[Si](C)(C)O[Si](C)(C)O[Si](C)(C)O1
inactive: [1] | [2] | [3] | [4] | [5] | [6] | [8] | [9] | [10] | [11] | [18] | [12] | [13] | [14] | [15] | [16] | [17]

CCCCCCCCCCCCCCC(=O)NC(CO)CCCCCCCCCCCCCC (stereo not drawn)
inactive: [1] | [2] | [3] | [4] | [5] | [6] | [8] | [9] | [10] | [11] | [18] | [12] | [13] | [14] | [15] | [16] | [17]

CC(C)c1ccc(C=O)cc1
inactive: [1] | [2] | [3] | [4] | [5] | [6] | [7] | [9] | [10] | [11] | [18] | [12] | [13] | [14] | [15] | [16] | [17]

CCCC(=O)OC/C=C(\C)CCC=C(C)C
active: [5] 49 µM | [18] 54.9 µM
inactive: [1] | [2] | [3] | [4] | [6] | [9] | [10] | [11] | [12] | [13] | [14] | [15] | [16] | [17]

CCCC(=O)Nc1ccc(OCC(O)CNC(C)C)c(C(C)=O)c1 (stereo not drawn)
inactive: [1] | [2] | [3] | [4] | [5] | [6] | [8] | [9] | [10] | [11] | [18] | [12] | [13] | [14] | [15] | [16] | [20] | [17]

CCCCC1CCC(O)CC1 (stereo not drawn)
inactive: [1] | [2] | [3] | [4] | [5] | [6] | [8] | [9] | [10] | [11] | [18] | [12] | [13] | [14] | [15] | [19] | [17]

CC(=O)c1cc(C)oc1C
inactive: [1] | [2] | [3] | [4] | [5] | [6] | [7] | [9] | [10] | [11] | [12] | [13] | [14] | [15] | [19]

CC(O)COC(C)(C)C (stereo not drawn)
inactive: [1] | [2] | [4] | [5] | [6] | [7] | [8] | [9] | [10] | [11] | [18] | [12] | [13] | [14] | [15]

Source: PubChem BioAssay (Tox21)
